Reference: the supplement of paper PMC10849652
About 7,900 targets were measured; listed, in parts, are those with a hit and a random draw of the rest. About 0.6% of all pairs of compound and target were hits.

Tests used:
Assay in all cases: log2 fold change, soluble protein after heating vs DMSO (PISA); higher = thermal stabilisation; K562 cells, 10 uM, 30 min; active = over 0.2 and 3.5 SD of the protein, either way, in both replicates (recomputed)
erlotinib = compound: C#Cc1cccc(Nc2ncnc3cc(OCCOC)c(OCCOC)cc23)c1 [erlotinib]
Outline: (§1)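 K562 cells at 2×10^6 cells/mL were treated with 10 μM compound for 30 min. Aliquots were heated for 3 min across 48°C-58°C, pooled, and extracted in PBS with 0.5% NP-40 at 4°C; soluble protein was the supernatant after 21,000xg for 90 min. Soluble protein was quantified by TMTpro 16plex LC-MS/MS with channel sums equalised, and reported as log2 fold change in thermal stability against DMSO controls, with values from duplicates.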

[1] = compound: C/C(=N\NC(=O)C1=CC(=CC=C1)S(=O)(=O)N2CCOCC2)/C3=C(C=CC(=C3)Cl)O
Outline: as §1

[2] = compound: C1=CC(=C(C=C1Cl)C2=NC3=NC=CN=C3C(=N2)NC4=CC=NC=C4)F
Outline: as §1

[3] = compound: C1=CC(=CC=C1C2=NC3=C(N2)C=C(C=C3)C(=O)N)OC4=CC=C(C=C4)Cl
Outline: as §1

[4] = compound: C1=CC2=C(C=CC(=C2)/C=C\3/C(=O)NC(=NCC4=CC=CS4)S3)N=C1
Outline: as §1

[5] = compound: C1=CC2=NC=CN=C2C=C1/C=C/3\C(=O)NC(=O)S3
Outline: as §1

[6] = compound: C1=CC=C(C=C1)C2=NC(=C(N2)C3=CC=NC=C3)C4=CC(=C(C=C4)Cl)O
Outline: as §1

[7] = compound: C1=CC=C2C(=C1)C3=NNC4=CC=CC(=C43)C2=O
Outline: as §1

[8] = compound: C1CCN(C1)C(=O)NC2=CC=CC(=C2)NC3=NC=C(C(=N3)NCCC4=CN=CN4)Br
Outline: as §1

[9] = compound: C1CN(CCC1(CC2=CC=C(C=C2)Cl)N)C3=NC=NC4=C3C=CN4
Outline: as §1

IRAK-1-4 Inhibitor I = compound: C1COCCN1CCN2C3=CC=CC=C3N=C2NC(=O)C4=CC(=CC=C4)[N+](=O)[O-] [IRAK-1-4 Inhibitor I]
Outline: as §1

ibrutinib = compound: C=CC(=O)N1CCC[C@@H](n2nc(-c3ccc(Oc4ccccc4)cc3)c3c(N)ncnc32)C1 [ibrutinib]
Outline: as §1

[10] = compound: CC(=O)c1cnc2ccc(-c3cc(Cl)c(O)c(Cl)c3)nc2c1N[C@H]1CC[C@H](CN(C)C)CC1
Outline: as §1

ralimetinib = compound: CC(C)(C)Cn1c(N)nc2ccc(-c3[nH]c(C(C)(C)C)nc3-c3ccc(F)cc3)nc21 [ralimetinib]
Outline: as §1

[11] = compound: CC(C)(O)CC(=O)NCCn1ccc2ncnc(Nc3ccc(Oc4cccc(C(F)(F)F)c4)c(Cl)c3)c21
Outline: as §1

[12] = compound: CC(C)C1=C2N=C(C=C(N2N=C1)NCC3=CC=CC=C3)NCCCCCCN
Outline: as §1

[13] = compound: CC(C)C[C@@H](C=O)NC(=O)[C@H](CC(C)C)NC(=O)[C@H](CC(C)C)NC(=O)OCc1ccccc1
Outline: as §1

pinometostat = compound: CC(C)N(C[C@H]1O[C@@H](n2cnc3c(N)ncnc32)[C@H](O)[C@@H]1O)[C@H]1C[C@@H](CCc2nc3cc(C(C)(C)C)ccc3[nH]2)C1 [pinometostat]
Outline: as §1

[14] = compound: CC1=C(C(CC(=O)N1)C2=CC=C(C=C2)C(F)(F)F)C(=O)NC3=C(C=C4C(=C3)C=NN4)F
Outline: as §1

[15] = compound: CC1=C(C2=C(C=C1)C(=O)C3=CC=CC=C3N2CCCN)C
Outline: as §1

Measured: log2 fold change

SLC6A6 (UniProt P31641)
UniProt P31641, sequence (P31641 whole entry, looked up): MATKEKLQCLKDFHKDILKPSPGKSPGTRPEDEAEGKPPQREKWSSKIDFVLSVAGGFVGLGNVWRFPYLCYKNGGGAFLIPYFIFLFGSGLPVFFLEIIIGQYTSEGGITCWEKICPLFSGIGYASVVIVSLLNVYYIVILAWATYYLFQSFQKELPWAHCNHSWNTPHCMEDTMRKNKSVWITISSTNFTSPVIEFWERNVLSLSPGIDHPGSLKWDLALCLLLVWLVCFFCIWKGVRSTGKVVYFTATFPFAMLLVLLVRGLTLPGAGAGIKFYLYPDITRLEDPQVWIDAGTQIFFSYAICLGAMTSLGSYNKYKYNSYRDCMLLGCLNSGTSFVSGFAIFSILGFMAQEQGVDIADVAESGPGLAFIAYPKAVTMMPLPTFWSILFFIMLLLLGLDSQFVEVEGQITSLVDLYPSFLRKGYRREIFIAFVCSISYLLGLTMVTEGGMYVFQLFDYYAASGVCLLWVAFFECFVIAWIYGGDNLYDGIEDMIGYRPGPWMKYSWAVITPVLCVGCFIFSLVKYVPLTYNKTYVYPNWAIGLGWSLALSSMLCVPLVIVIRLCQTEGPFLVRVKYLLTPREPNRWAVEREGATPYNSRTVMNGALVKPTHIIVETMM
inactive: erlotinib 0.001 | [1] 0.013 | [2] 0.123 | [3] -0.005 | [4] 0.003 | [5] 0.055 | [6] 0.007 | [7] -0.054 | [8] 0.087 | [9] 0.083 | IRAK-1-4 Inhibitor I -0.025 | ibrutinib 0.036 | [10] -0.045 | ralimetinib -0.186 | [11] -0.033 | [12] 0.107 | [13] 0.101 | pinometostat -0.071 | [14] -0.025 | [15] -0.181

SLC7A6 (UniProt Q92536)
UniProt Q92536, sequence (Q92536 whole entry, looked up): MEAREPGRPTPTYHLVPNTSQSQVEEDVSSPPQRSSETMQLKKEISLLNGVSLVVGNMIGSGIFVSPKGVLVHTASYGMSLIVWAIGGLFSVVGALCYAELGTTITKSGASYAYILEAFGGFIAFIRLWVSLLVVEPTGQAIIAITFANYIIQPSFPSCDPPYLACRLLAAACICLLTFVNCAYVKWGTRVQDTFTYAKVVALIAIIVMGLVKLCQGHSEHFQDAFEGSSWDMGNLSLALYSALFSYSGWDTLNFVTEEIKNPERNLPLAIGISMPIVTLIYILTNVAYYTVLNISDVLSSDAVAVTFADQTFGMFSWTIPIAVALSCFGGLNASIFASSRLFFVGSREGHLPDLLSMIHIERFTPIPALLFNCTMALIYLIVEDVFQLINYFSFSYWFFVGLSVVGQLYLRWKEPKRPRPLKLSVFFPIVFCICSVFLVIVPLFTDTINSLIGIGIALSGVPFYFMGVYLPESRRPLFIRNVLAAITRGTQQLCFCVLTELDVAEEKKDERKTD
inactive: erlotinib -0.051 | [1] 0.232 | [2] -0.161 | [3] 0.026 | [4] -0.001 | [5] 0.034 | [6] 0.008 | [7] -0.033 | [8] -0.004 | [9] 0.135 | IRAK-1-4 Inhibitor I -0.03 | ibrutinib -0.032 | [10] -0.037 | ralimetinib -0.02 | [11] -0.301 | [12] 0.142 | [13] 0.006 | pinometostat -0.068 | [14] 0.025 | [15] -0.02

SNRNP27 (UniProt Q8WVK2)
UniProt Q8WVK2, sequence (Q8WVK2 whole entry, looked up): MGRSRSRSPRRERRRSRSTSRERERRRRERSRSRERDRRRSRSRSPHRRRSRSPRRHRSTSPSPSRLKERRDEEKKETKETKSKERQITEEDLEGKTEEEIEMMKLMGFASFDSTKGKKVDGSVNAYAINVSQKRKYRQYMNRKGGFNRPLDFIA
inactive: erlotinib 0.026 | [1] -0.021 | [2] 0.052 | [3] 0.015 | [4] 0.015 | [5] 0.045 | [6] -0.165 | [7] -0.027 | [8] 0.061 | [9] 0.035 | IRAK-1-4 Inhibitor I 0.033 | ibrutinib 0.002 | [10] -0.03 | ralimetinib -0.118 | [11] 0.018 | [12] 0.035 | [13] 0.054 | pinometostat -0.04 | [14] 0.082 | [15] -0.043

STX7 (UniProt O15400)
UniProt O15400, sequence (O15400 whole entry, looked up): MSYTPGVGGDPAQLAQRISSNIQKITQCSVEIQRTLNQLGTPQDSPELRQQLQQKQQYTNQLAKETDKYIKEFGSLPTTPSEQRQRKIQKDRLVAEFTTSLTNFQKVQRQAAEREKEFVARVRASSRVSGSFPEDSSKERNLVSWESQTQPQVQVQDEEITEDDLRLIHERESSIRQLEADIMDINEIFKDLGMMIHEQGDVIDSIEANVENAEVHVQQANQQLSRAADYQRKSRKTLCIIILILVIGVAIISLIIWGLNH
inactive: erlotinib 0.02 | [1] -0.029 | [2] 0.02 | [3] 0.021 | [4] -0.02 | [5] 0.02 | [6] -0.009 | [7] -0.007 | [8] 0 | [9] 0.056 | IRAK-1-4 Inhibitor I -0.01 | ibrutinib 0.024 | [10] 0.011 | ralimetinib -0.039 | [11] 0.012 | [12] -0.087 | [13] -0.009 | pinometostat -0.109 | [14] 0 | [15] 0.017

TIPRL (UniProt O75663)
UniProt O75663, sequence (O75663 whole entry, looked up): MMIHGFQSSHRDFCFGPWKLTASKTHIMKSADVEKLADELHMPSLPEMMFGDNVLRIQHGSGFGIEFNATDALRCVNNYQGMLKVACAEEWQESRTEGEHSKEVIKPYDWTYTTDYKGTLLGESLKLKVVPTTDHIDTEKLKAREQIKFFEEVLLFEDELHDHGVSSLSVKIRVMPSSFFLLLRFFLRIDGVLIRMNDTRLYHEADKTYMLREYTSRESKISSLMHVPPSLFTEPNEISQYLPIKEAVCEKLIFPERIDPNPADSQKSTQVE
inactive: erlotinib 0.055 | [1] 0.097 | [2] 0.031 | [3] 0.009 | [4] 0.049 | [5] 0.036 | [6] -0.002 | [7] 0.03 | [8] 0.021 | [9] -0.041 | IRAK-1-4 Inhibitor I -0.011 | ibrutinib -0.005 | [10] -0.067 | ralimetinib -0.007 | [11] -0.065 | [12] -0.173 | [13] 0.048 | pinometostat -0.015 | [14] 0.069 | [15] 0.017

SNRNP40 (UniProt Q96DI7)
UniProt Q96DI7, sequence (Q96DI7 whole entry, looked up): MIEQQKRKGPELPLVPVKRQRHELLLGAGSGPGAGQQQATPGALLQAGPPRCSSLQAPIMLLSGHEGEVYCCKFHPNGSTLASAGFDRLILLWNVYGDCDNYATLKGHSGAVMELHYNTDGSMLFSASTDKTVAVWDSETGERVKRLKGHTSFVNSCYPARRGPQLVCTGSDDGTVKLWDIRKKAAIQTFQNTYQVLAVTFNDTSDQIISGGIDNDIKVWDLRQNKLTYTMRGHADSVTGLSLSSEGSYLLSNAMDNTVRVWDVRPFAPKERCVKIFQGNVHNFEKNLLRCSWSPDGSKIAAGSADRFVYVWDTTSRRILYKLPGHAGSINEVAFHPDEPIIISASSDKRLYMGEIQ
active: [15] 1.03
inactive: erlotinib -0.048 | [1] -0.012 | [2] -0.111 | [3] 0.037 | [4] -0.007 | [5] 0.049 | [6] -0.024 | [7] -0.005 | [8] 0 | [9] 0.008 | IRAK-1-4 Inhibitor I -0.016 | ibrutinib 0.045 | [10] 0.068 | ralimetinib -0.026 | [11] 0.086 | [12] 0.177 | [13] 0.038 | pinometostat -0.019 | [14] -0.1

TFAM (UniProt Q00059)
UniProt Q00059, sequence (Q00059 whole entry, looked up): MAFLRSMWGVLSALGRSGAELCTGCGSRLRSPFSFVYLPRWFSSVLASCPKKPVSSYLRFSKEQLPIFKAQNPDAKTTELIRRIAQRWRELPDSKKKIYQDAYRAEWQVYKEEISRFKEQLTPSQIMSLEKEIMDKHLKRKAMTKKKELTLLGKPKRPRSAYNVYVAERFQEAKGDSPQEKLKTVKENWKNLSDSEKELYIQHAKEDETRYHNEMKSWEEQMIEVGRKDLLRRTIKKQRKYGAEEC
inactive: erlotinib -0.085 | [1] -0.071 | [2] -0.127 | [3] 0.031 | [4] -0.009 | [5] -0.022 | [6] -0.068 | [7] -0.05 | [8] 0.06 | [9] -0.078 | IRAK-1-4 Inhibitor I -0.047 | ibrutinib 0.03 | [10] 0.07 | ralimetinib 0.044 | [11] 0.043 | [12] 0.007 | [13] 0.056 | pinometostat 0.05 | [14] 0.002
active: [15] -0.414

SNW1 (UniProt Q13573)
UniProt Q13573, sequence (Q13573 whole entry, looked up): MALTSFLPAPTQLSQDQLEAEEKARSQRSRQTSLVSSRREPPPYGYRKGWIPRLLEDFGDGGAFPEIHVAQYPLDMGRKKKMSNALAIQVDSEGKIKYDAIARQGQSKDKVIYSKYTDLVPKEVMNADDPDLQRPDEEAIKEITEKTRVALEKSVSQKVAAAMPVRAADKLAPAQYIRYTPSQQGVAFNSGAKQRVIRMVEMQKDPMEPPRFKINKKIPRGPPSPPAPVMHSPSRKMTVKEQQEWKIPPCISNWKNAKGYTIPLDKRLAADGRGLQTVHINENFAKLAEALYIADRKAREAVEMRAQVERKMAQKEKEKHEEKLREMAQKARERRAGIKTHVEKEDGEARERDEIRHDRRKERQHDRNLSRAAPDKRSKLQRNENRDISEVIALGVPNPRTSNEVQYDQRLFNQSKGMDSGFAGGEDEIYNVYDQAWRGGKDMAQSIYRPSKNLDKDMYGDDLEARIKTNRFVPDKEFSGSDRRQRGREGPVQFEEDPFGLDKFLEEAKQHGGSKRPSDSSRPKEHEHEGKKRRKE
inactive: erlotinib -0.047 | [1] -0.028 | [2] -0.029 | [3] 0.036 | [4] -0.015 | [5] 0.045 | [6] -0.051 | [7] -0.001 | [8] 0.001 | [9] 0.002 | IRAK-1-4 Inhibitor I 0.004 | ibrutinib 0.024 | [10] 0.197 | ralimetinib 0.021 | [11] 0.024 | [12] 0.149 | [13] 0.075 | pinometostat -0.008 | [14] -0.015
active: [15] 0.23

SRP72 (UniProt O76094)
inactive: erlotinib 0.044 | [1] 0.105 | [2] -0.072 | [3] -0.054 | [4] 0.066 | [5] 0.001 | [6] 0.005 | [7] -0.052 | [8] -0.005 | [9] -0.194 | IRAK-1-4 Inhibitor I -0.119 | ibrutinib -0.03 | [10] -0.025 | ralimetinib 0.104 | [11] -0.121 | [12] -0.275 | [13] 0.062 | pinometostat 0.205 | [14] -0.026
active: [15] -0.547

SSRP1 (UniProt Q08945)
active: [15] -0.554
inactive: erlotinib -0.018 | [1] 0.143 | [2] 0.005 | [3] 0.014 | [4] 0.029 | [5] 0.022 | [6] -0.016 | [7] -0.029 | [8] -0.052 | [9] 0.009 | IRAK-1-4 Inhibitor I -0.044 | ibrutinib -0.037 | [10] -0.138 | ralimetinib -0.022 | [11] -0.008 | [12] -0.119 | [13] 0 | pinometostat -0.036 | [14] -0.02

SRSF11 (UniProt Q05519)
UniProt Q05519, sequence (Q05519 whole entry, looked up): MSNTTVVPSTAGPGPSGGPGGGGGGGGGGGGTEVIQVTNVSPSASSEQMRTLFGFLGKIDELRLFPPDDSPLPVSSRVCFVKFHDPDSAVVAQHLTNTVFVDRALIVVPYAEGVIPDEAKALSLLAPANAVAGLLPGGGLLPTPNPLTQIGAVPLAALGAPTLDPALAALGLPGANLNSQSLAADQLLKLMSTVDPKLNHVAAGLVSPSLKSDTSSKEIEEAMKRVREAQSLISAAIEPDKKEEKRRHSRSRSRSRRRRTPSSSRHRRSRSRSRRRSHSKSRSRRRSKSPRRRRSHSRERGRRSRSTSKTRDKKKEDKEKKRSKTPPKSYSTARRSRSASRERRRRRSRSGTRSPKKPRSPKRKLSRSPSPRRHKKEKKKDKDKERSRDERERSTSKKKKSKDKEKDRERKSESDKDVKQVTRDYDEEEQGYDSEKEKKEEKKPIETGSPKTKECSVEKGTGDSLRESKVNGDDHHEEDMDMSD
active: [10] -0.416
inactive: erlotinib 0.05 | [1] 0.191 | [2] 0.06 | [3] 0.054 | [4] -0.049 | [5] -0.003 | [6] -0.026 | [7] -0.003 | [8] -0.129 | [9] -0.196 | IRAK-1-4 Inhibitor I -0.116 | ibrutinib -0.014 | ralimetinib 0.01 | [11] -0.049 | [12] -0.255 | [13] -0.005 | pinometostat -0.016 | [14] -0.011 | [15] 0.026

SULT1A1 (UniProt P50225)
UniProt P50225, sequence (P50225 whole entry, looked up): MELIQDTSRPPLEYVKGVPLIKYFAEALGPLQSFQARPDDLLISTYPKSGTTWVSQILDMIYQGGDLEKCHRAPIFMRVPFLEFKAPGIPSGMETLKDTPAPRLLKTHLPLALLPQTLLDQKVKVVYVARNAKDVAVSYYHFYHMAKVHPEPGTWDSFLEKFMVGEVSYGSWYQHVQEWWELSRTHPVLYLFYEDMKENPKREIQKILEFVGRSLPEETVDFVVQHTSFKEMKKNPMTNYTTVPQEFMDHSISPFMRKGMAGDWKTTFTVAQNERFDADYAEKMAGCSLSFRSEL
inactive: erlotinib -0.003 | [1] 0.009 | [2] 0.109 | [3] 0.381 | [5] 0.031 | [6] 0.008 | [8] -0.111 | [9] 0.012 | IRAK-1-4 Inhibitor I -0.077 | ibrutinib 0.044 | [10] -0.099 | ralimetinib -0.029 | [11] -0.104 | [12] -0.104 | [13] -0.056 | pinometostat 0.001 | [14] 0.014 | [15] 0.048
active: [4] 0.375 | [7] 0.396

STARD3NL (UniProt O95772)
UniProt O95772, sequence (O95772 whole entry, looked up): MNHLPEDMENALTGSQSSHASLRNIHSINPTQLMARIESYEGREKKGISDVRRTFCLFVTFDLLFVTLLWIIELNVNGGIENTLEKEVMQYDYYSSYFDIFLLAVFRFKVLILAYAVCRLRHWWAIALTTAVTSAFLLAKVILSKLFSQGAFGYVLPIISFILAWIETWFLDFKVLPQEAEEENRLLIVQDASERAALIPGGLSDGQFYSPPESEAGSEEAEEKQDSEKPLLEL
active: [12] -0.432
inactive: erlotinib 0.004 | [1] -0.107 | [2] -0.004 | [3] -0.003 | [4] 0.169 | [5] 0.048 | [6] 0.11 | [7] 0.103 | [8] -0.013 | [9] 0.015 | IRAK-1-4 Inhibitor I 0.014 | ibrutinib -0.023 | [10] -0.216 | ralimetinib 0.038 | [11] -0.014 | [13] -0.036 | pinometostat 0.013 | [14] 0.007 | [15] 0.062

STAM2 (UniProt O75886)
inactive: erlotinib -0.026 | [1] 0.081 | [2] 0.036 | [3] -0.031 | [4] 0.022 | [5] 0.01 | [6] 0.002 | [7] -0.006 | [8] -0.047 | [9] -0.025 | IRAK-1-4 Inhibitor I 0.033 | ibrutinib 0.008 | [10] -0.018 | ralimetinib 0.034 | [11] 0.038 | [12] -0.131 | [13] 0.018 | pinometostat 0.014 | [14] -0.063 | [15] 0.004

STIM1 (UniProt Q13586)
UniProt Q13586, sequence (Q13586 whole entry, looked up): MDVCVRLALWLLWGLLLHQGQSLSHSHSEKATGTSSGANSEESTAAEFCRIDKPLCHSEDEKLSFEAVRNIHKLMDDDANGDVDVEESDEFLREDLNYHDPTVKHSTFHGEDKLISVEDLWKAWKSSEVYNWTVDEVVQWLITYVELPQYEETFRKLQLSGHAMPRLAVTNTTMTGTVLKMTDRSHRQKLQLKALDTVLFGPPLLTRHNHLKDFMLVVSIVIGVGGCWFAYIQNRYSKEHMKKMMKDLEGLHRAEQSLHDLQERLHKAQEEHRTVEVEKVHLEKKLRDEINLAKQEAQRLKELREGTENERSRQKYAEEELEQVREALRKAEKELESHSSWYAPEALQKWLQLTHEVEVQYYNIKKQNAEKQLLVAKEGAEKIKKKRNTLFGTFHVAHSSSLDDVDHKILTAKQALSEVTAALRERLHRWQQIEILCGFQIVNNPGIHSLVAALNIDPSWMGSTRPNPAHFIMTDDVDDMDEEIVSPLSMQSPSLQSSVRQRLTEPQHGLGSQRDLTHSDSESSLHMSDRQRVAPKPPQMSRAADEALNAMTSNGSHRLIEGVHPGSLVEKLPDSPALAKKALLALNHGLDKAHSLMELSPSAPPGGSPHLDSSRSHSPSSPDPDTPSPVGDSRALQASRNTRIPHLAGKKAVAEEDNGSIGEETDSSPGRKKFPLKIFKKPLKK
inactive: erlotinib -0.015 | [1] 0.01 | [2] 0.043 | [3] 0.014 | [4] 0.039 | [5] -0.007 | [6] -0.025 | [7] -0.067 | [8] -0.003 | [9] 0.016 | IRAK-1-4 Inhibitor I 0.006 | ibrutinib 0.007 | [10] -0.06 | ralimetinib -0.036 | [11] -0.067 | [13] 0.034 | pinometostat -0.011 | [14] 0.006 | [15] 0.067
active: [12] -0.33

SRI (UniProt P30626)
UniProt P30626, sequence (P30626 whole entry, looked up): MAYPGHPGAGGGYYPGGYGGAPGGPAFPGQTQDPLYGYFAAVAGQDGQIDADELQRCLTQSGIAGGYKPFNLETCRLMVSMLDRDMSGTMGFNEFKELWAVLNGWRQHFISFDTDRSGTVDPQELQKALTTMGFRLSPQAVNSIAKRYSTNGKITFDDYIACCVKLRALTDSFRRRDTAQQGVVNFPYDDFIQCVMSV
inactive: erlotinib -0.042 | [1] 0.113 | [2] 0.322 | [3] 0.025 | [4] 0.09 | [5] 0.121 | [6] 0.185 | [7] 0.016 | [8] -0.037 | [9] -0.041 | IRAK-1-4 Inhibitor I -0.017 | ibrutinib -0.032 | [10] -0.014 | ralimetinib -0.039 | [11] -0.108 | [12] 0.026 | [13] -0.048 | pinometostat -0.036 | [14] 0.069 | [15] 0.201
